Among the data in PubChem BioAssay (EPA / NIEHS) are outcome and AC50 values, retold here.

A short description of assay [1]: ATG_E_Box_CIS: Attagene CIS-FACTORIAL HepG2 Assay for human Enhancer Box (E-box) (AID 2282936). To be noted: HepG2 E-box cis-reporter transcription, actives raise or lower the signal. An outline of the steps: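 Cells: HepG2 (human liver), transient MRTU transfection. Exposure 24 h. RNA → oligo(dT) RT → PCR → 6-FAM label → HpaI → CE. Activity fitted both directions relative to DMSO.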

Assay [2] in a line: ATG_M_61_CIS: Attagene CIS-FACTORIAL HepG2 Assay for M61 Transcription Factor (Internal Marker) (AID 2282937). The conditions noted are these: HepG2 Attagene CIS-FACTORIAL M61 internal marker reporter; actives raise or lower the signal. The procedure, abridged:
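Readout: fluorescent reporter mRNA fragments resolved by capillary electrophoresis after RT-PCR. Transiently transfected human HepG2 cells carried MRTU constructs reporting endogenous TF activity; 24 h chemical exposure; gain or loss of signal fitted relative to DMSO.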

Assay [3] in a line: ATG_EGR_CIS: Attagene CIS-FACTORIAL HepG2 Assay for human Early Growth Response 1 (EGR1) (AID 2282938). To be noted: HepG2 Attagene CIS-FACTORIAL EGR reporter mRNA; actives raise or lower the signal. An outline of the steps:
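Read-out: fluorescent reporter-mRNA fragments resolved by capillary electrophoresis after RT-PCR, 24 h post-dose in transiently transfected HepG2. Endogenous transcription-factor activity reported via cis-element-regulated reporter units; gain or loss fitted relative to DMSO.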

A short description of assay [4]: ATG_M_19_CIS: Attagene CIS-FACTORIAL HepG2 Assay for M19 Transcription Factor (Internal Marker) (AID 2282939). The conditions noted are these: HepG2 Attagene CIS-FACTORIAL M19 internal marker reporter; actives raise or lower the signal. The procedure, abridged: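 Chemical-treated HepG2 (24 h) with MRTU constructs; reporter transcripts detected by fluorescent RT-PCR fragment analysis on capillary electrophoresis. Internal background marker, DMSO as baseline.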

Assay [5] in a line: ATG_Ets_CIS: Attagene CIS-FACTORIAL HepG2 Assay for human Erythroblast Transformation Specific (ETS) (AID 2282941). To be noted: HepG2 ETS cis-reporter transcription, actives raise or lower the signal. An outline of the steps: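 Steps: transfect HepG2 with multiple reporter units; treat compound 24 h; isolate RNA, DNase-treat, reverse-transcribe; PCR-amplify, label with 6-FAM, digest with HpaI; separate by capillary electrophoresis. Activity fitted both directions versus DMSO.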

The target of assay [6] is Hepatocyte nuclear factor 3-beta (Homo sapiens) (UniProt Q9Y261). In words: ATG_FoxA2_CIS: Attagene CIS-FACTORIAL HepG2 Assay for human Forkhead box A2 (FOXA2) (AID 2282942). The conditions noted are these: HepG2 cis-reporter transcription factor activity, 24 h; actives raise or lower the signal. The procedure, abridged: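 Readout: fluorescent reporter transcripts resolved by capillary electrophoresis after RT-PCR. Transiently transfected HepG2, 24 h compound exposure, endogenous TF activity at cis promoter elements. Gain or loss of signal fitted relative to DMSO.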
Chain of Hepatocyte nuclear factor 3-beta (Homo sapiens) (Q9Y261 whole entry, looked up): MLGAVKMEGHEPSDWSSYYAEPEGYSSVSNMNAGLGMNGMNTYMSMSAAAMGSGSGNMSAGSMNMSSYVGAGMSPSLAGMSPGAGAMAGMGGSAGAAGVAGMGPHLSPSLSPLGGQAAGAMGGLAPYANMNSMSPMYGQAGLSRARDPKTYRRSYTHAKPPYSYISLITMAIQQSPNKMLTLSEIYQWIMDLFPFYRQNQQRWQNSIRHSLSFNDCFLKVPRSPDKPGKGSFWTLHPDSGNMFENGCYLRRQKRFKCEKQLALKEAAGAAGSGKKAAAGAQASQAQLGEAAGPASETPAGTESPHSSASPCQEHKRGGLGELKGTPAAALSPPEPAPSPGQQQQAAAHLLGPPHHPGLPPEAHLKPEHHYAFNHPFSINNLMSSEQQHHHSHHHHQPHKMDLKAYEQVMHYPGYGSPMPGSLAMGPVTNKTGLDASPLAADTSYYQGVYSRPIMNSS

Assay [7] can be described thus: ATG_FoxO_CIS: Attagene CIS-FACTORIAL HepG2 Assay for human Forkhead box O (FoxO) (AID 2282943). To be noted: HepG2 Attagene cis-reporter, FoxO element, mRNA; actives raise or lower the signal. The procedure, abridged: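 Human hepatoma HepG2 cells carry transiently introduced reporter transcription units controlled by cis promoter elements. Chemical treatment lasted 24 h, and mRNA signal was compared with DMSO.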

Assay [8] can be described thus: ATG_GATA_CIS: Attagene CIS-FACTORIAL HepG2 Assay for human GATA Binding Protein (AID 2282944). To be noted: HepG2 GATA cis-element reporter, Attagene multiplex mRNA; actives raise or lower the signal. The procedure, abridged:
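Transfected cis-reporter HepG2 cells were treated with chemicals for 24 hours. Total RNA was then converted to cDNA, amplified with reporter-specific primers and analysed by fluorescent capillary electrophoresis, using DMSO-treated wells as baseline.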

A short description of assay [9]: ATG_GLI_CIS: Attagene CIS-FACTORIAL HepG2 Assay for human Zinc Finger Protein GLI1 (AID 2282945). The conditions noted are these: HepG2, Attagene cis-factorial reporter mRNA, GLI element; actives raise or lower the signal. The procedure, abridged: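 Bidirectional curve fits relative to DMSO, using reporter mRNA levels from RT-PCR plus capillary electrophoresis. Cells were HepG2 transiently carrying cis-regulated reporter constructs, harvested 24 h after dosing.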

A short description of assay [10]: ATG_GRE_CIS: Attagene CIS-FACTORIAL HepG2 Assay for human Glucocorticoid Response Elements (GRE) (AID 2282947). The conditions noted are these: HepG2 GRE cis-reporter, Attagene multiplex mRNA; actives raise or lower the signal. The procedure, abridged:
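Transient MRTU transfection of human HepG2 liver cells; cis-regulated reporters report endogenous factors. 24 h dosing → RNA isolation → RT-PCR → 6-FAM primer extension → HpaI cut → CE fragment analysis. Bidirectional fit, DMSO negative control.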

A short description of assay [11]: ATG_ISRE_CIS: Attagene CIS-FACTORIAL HepG2 Assay for human Interferon Regulatory Factor 1 (IRF1) binding to an Interferon-Stimulated Response Element (ISRE) (AID 2282948). The conditions noted are these: HepG2 ISRE cis-reporter (Attagene), mRNA transcription readout; actives raise or lower the signal. The procedure, abridged:
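Transfected HepG2 (multiple reporter transcription units, cis elements) dosed 24 h. RNA → oligo(dT) RT → PCR → 6-FAM primer extension → HpaI → CE. DMSO = negative control/baseline.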

The nature of assay [12]: ATG_M_32_CIS: Attagene CIS-FACTORIAL HepG2 Assay for M32 Transcription Factor (Internal Marker) (AID 2282949).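 Also: background control marker of the multiplexed CIS panel rather than a real target.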 To be noted: HepG2 Attagene cis-factorial M32 reporter, mRNA; actives raise or lower the signal. An outline of the steps:
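HepG2 cells transiently transfected with multiplexed cis-regulated reporter units, dosed 24 h. Reporter mRNA quantified by RT-PCR, 6-FAM labelling, HpaI digestion and capillary electrophoresis; bidirectional fit vs DMSO.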

Assay [13] in a line: ATG_M_06_CIS: Attagene CIS-FACTORIAL HepG2 Assay for M06 Transcription Factor (Internal Marker) (AID 2282950). To be noted: HepG2 Attagene CIS-FACTORIAL M06 internal marker reporter; actives raise or lower the signal. An outline of the steps:
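Cells (HepG2, transiently carrying cis-driven reporter units) receive chemical for 24 h before RNA isolation. Reporter cDNA is PCR-amplified, FAM-labelled by primer extension, HpaI-digested and sized on a capillary analyser.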

Assay [14] deals with Hypoxia-inducible factor 1-alpha (Homo sapiens) (UniProt Q16665). Briefly: ATG_HIF1a_CIS: Attagene CIS-FACTORIAL HepG2 Assay for human Hypoxia Inducible Factor 1 (HIF1A) (AID 2282951). To be noted: HepG2 Attagene cis-factorial HIF1a reporter transcription; actives raise or lower the signal. An outline of the steps:
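RT-PCR/capillary electrophoresis fluorescence readout of reporter transcripts from endogenous-TF-driven cis elements in transfected HepG2 cells, 24 h exposure; activity fitted in both directions against DMSO controls.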

Assay [15] has as its target Hepatocyte nuclear factor 6 (Homo sapiens) (UniProt Q9UBC0). In words: ATG_HNF6_CIS: Attagene CIS-FACTORIAL HepG2 Assay for human Hepatocyte Nuclear Factor 6 (HNF6) (AID 2282952). The conditions noted are these: HepG2 Attagene cis-factorial HNF6 reporter transcription; actives raise or lower the signal. An outline of the steps:
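HepG2 cells transiently transfected with cis-element-driven multiple reporter transcription units, dosed 24 h; reporter mRNA quantified by RT-PCR, FAM primer extension, HpaI digestion and capillary electrophoresis; bidirectional fit versus DMSO baseline.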

For assay [16], the target named is Heat shock factor protein 1 (Homo sapiens) (UniProt Q00613). In words: ATG_HSE_CIS: Attagene CIS-FACTORIAL HepG2 Assay for human Heat Shock Transcription Factor 1 (HSE) (AID 2282953). The conditions noted are these: HepG2 HSE cis-reporter, Attagene RNA transcription; actives raise or lower the signal. An outline of the steps: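 Liver-derived HepG2 cells carry transiently introduced multiple reporter units governed by cis promoters. Reporter RNA measured 24 h post-dose through reverse transcription, PCR amplification, fluorescent labelling and capillary electrophoresis, normalised to DMSO.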
Chain of Heat shock factor protein 1 (Homo sapiens) (Q00613 whole entry, looked up): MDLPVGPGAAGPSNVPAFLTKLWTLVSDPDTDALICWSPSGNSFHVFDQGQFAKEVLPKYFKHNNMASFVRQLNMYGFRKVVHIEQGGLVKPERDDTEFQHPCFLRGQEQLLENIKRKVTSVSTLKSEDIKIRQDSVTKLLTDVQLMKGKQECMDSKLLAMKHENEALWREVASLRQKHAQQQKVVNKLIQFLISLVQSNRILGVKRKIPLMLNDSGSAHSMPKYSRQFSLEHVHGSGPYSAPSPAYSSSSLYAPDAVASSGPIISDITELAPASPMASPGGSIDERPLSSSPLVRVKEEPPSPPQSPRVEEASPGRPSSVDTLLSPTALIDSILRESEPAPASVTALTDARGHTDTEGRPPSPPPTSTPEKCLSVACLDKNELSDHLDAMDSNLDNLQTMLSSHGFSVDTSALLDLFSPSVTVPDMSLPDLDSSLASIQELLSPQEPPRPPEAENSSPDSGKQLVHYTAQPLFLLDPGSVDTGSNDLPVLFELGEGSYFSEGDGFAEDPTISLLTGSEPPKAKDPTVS

The nature of assay [17]: ATG_MRE_CIS: Attagene CIS-FACTORIAL HepG2 Assay for human Metal Responsive Element (MRE) (AID 2282954). To be noted: HepG2 MRE cis-reporter transcription, Attagene multiplex; actives raise or lower the signal. An outline of the steps: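 Transient MRTU transfection of HepG2 (FuGene 6); 24 h dosing; total RNA → oligo(dT) RT, PCR, 6-FAM primer extension, HpaI cut, CE. Bidirectional fit vs DMSO.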

Assay [18] can be described thus: ATG_PBREM_CIS: Attagene CIS-FACTORIAL HepG2 Assay for human Phenobarbital-responsive Enhancer Module (PBREM) (AID 2282955). To be noted: HepG2 PBREM cis-reporter, Attagene multiplexed transcription; actives raise or lower the signal. An outline of the steps: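 Reporter mRNA read by RT-PCR, 6-FAM primer extension, HpaI digestion and capillary electrophoresis. Transfected HepG2 cells, 24 h compound exposure. Gain or loss of signal fitted bidirectionally relative to DMSO baseline.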

The target in assay [19] is Bile acid receptor (Homo sapiens) (UniProt Q96RI1). Briefly: ATG_IR1_CIS: Attagene CIS-FACTORIAL HepG2 Assay for human Nuclear Receptor Subfamily 1 Group H Member 4 (NR1H4), IR1 submotif (AID 2282946). The conditions noted are these: IR1 reporter transcription, actives raise or lower the signal. The procedure, abridged: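 Cells (human HepG2) carry transiently transfected cis-promoter reporter transcription units. Compounds are incubated 24 h, total RNA is reverse-transcribed and amplified, and labelled fragments are resolved by capillary electrophoresis. Curves use DMSO as baseline.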
Chain of Bile acid receptor (Homo sapiens) (Q96RI1 whole entry, looked up, the tested form may be a part): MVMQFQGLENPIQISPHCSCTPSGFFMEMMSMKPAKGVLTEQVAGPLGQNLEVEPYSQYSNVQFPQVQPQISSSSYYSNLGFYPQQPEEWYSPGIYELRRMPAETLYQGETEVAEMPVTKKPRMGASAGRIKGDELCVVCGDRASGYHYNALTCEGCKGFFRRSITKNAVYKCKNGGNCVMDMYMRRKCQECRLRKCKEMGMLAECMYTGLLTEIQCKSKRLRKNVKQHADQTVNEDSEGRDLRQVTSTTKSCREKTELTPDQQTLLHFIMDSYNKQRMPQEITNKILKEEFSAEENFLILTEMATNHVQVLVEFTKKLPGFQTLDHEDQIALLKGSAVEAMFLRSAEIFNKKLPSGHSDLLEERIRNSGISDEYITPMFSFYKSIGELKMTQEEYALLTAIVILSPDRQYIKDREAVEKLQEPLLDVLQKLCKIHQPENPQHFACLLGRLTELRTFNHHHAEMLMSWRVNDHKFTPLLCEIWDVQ

Each structure is given as a SMILES string. Active and inactive are the calls of the source. The calls were made as follows: active = hit-call score of the fitted dose curve at least 0.9, where 1 is the maximum; inactive = score below 0.9.

Chain of Hepatocyte nuclear factor 6 (Homo sapiens) (Q9UBC0 whole entry, looked up): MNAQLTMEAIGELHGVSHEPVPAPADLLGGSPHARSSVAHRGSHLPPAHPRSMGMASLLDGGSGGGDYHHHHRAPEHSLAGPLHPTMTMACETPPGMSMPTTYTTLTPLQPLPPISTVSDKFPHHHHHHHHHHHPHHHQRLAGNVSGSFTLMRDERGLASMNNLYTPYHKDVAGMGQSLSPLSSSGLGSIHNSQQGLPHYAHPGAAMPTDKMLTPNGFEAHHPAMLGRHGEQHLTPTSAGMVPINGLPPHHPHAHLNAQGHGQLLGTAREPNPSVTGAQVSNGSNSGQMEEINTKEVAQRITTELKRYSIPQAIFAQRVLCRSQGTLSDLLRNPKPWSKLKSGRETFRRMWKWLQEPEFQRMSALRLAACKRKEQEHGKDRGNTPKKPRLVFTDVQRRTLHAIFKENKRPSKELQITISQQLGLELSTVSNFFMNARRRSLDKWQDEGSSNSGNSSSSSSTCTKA
Chain of Hypoxia-inducible factor 1-alpha (Homo sapiens) (Q16665 whole entry, looked up): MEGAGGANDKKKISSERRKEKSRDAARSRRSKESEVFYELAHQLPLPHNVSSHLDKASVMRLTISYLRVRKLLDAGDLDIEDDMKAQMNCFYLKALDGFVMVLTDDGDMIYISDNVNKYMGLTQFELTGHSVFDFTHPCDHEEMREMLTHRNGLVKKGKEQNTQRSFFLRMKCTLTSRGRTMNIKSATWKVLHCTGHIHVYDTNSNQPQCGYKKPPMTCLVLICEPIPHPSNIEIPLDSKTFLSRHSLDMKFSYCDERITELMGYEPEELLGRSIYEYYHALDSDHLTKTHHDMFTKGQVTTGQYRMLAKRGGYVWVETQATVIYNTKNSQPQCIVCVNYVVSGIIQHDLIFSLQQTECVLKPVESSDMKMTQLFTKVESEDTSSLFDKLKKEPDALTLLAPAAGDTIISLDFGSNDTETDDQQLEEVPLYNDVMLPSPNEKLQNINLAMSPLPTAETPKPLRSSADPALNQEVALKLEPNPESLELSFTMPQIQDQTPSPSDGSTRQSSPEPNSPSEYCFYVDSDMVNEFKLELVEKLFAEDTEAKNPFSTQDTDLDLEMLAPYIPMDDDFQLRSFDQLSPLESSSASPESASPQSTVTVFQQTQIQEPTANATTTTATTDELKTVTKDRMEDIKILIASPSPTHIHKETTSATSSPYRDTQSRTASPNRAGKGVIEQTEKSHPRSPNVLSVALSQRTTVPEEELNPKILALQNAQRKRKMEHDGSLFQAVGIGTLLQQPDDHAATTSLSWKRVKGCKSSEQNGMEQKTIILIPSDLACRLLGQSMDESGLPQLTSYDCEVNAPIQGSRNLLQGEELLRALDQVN

As for `CC(=O)Nc1ccc2c(c1)Cc1cc(NC(C)=O)ccc1-2`, the outcome in [1], in [2], in assay [3], in assay [4], in assay [5] and in assay [6] was inactive. In addition, the compound was classed as inactive in assay [7], in [8], in assay [9], in assay [10], in assay [11] and in [12]. In addition, the compound was called inactive in assay [13], in assay [14], in assay [15], in assay [16], in assay [17] and in assay [18].

Regarding `Nc1ccc(N)c(Cl)c1`, the concentration at half-maximal activity (AC50) (as a rule, the concentration giving half of the maximal activity seen) in [1] is 33.5 µM (active); in [11], 45.7 µM (active); in assay [15], 57.2 µM (active); in assay [18], 26.2 µM (active). Further, the result in assay [2], in [3], in assay [4], in assay [5], in [7] and in assay [8] was inactive. The call in assay [9], in assay [19], in [10], in assay [12], in assay [13] and in assay [14] was inactive. In assay [17], the outcome was inactive.

Take `O=C1CCCC1`: the outcome in [1], in assay [2], in assay [3], in [4], in assay [5] and in assay [6] was inactive. Besides, the outcome in assay [7], in [8], in assay [10], in assay [11], in assay [12] and in assay [13] was inactive. Besides, the call in [14], in assay [15], in assay [16] and in assay [17] was inactive.

On to `CCCCC(CC)CCC(CC(C)C)OS(=O)(=O)O` (stereo not drawn), for which the outcome in assay [1], in assay [2], in [3], in assay [4], in [5] and in assay [6] was inactive. Also, the compound was classed as inactive in assay [8], in [9], in [19], in [11], in assay [12] and in assay [13]. Also, the call in assay [14], in [15], in [16], in assay [17] and in assay [18] was inactive.
